pS6 MEF inh = reduces mTORC1 signaling in Tsc2 and p53 null MEF cells; 44,000 tested, 0.78% active; Potency, µM (highest dose often 38.3 µM), for the others: at the highest dose activity change, negative = inhibition, usual class: inhibitors; Tsc2-/- p53-/- MEF, phospho-rpS6 immunofluorescence/PI, 24 h;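 note: potency is the fitted concentration of half-maximal effect; plate controls were DMSO for no effect and rapamycin for full effect; nearly all actives have a fitted effect of over 50% in size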
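Compounds act on Tsc2-/-, p53-/- fibroblasts carrying an empty vector for 24 h before fixation and dual staining for phospho-S6 and DNA (propidium iodide). Values are percentages of cells above a rapamycin-defined pS6/PI threshold.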
p53null 39C kill = p53 null cell cytotoxicity, nonpermissive temperature | H1299 p53-null (neo) cells, 39C, ATPlite viability, 24 h | Potency, µM (titrated, usually from 46.1 µM), without a hit: at the top dose activity, negative = cell killing, most hits filed as cytotoxic | 55,000 tested, 0.97% active;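 note: potency is the fitted concentration of half-maximal effect; 0% = DMSO only and -100% = full killing by 100 µM tamoxifen; nearly all actives have a fitted effect of over 50% in size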
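Following overnight plating at 37C (600 cells/well), H1299-neo or H1299-p53A138V cells are dosed up to 46 uM. Incubation lasts 24 hr at 39C before ATP detection.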
OvCa metastasis = blocks SKOV3ip1 adhesion and invasion in omental model. Potency, µM (series often up to 45.8 µM), inactives show at the top dose activity change, negative = inhibition, usual class: inhibitors. SKOV3ip1-GFP adhesion/invasion on 3D omental model, fluorescence. 46,000 tested, 0.1% active. AID 1963576;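 note: potency is the fitted concentration of half-maximal effect; plate controls were DMSO wells for no effect and tomatine positive control wells for full effect; nearly all actives have a fitted effect of over 65% in size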
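A 3D layer of primary human omental fibroblasts, mesothelial cells, fibronectin and collagen I, grown 48 hr, received SKOV3ip1-GFP cells in serum-free medium plus compounds at 0.36-46 umol/L. After 2 hr RT and 16 hr 37 C, fixed adherent GFP cells were counted; normalized to DMSO and tomatine.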
PMP22 txn prim = PMP22 gene transcription modulation; S16 Pmp22-F2sN Schwann cells, FLuc/NLuc coincidence luminescence, 24 h; Potency, µM (top dose mostly 57.5 µM), for the others: at the top dose activity change, negative = inhibition, actives largely listed as inhibitors; 43,000 tested, 2% active; active = clear falling dose curves in both reporters; inconclusive = both reporters move, but less clearly or upward; inactive = either reporter flat; the % is the NLuc reporter signal; note: potency is the fitted concentration of half-maximal effect; % is set by controls: 0 for no effect and ±100 for the full control effect
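Schwann cells carrying the coincidence reporter were exposed to library compounds for 24 h at 37C, then lysed and read for FLuc and, after quenching, NLuc luminescence on a CCD imager.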
S16 F2sN tox = cytotoxicity in S16 Pmp22-F2sN Schwann cells; 43,000 tested, 0.48% active; Potency, µM (doses to about 57.5 µM), for inactives: top-dose activity change, negative = cytotoxicity, usual class: cytotoxic; S16 Pmp22-F2sN Schwann cells (luciferase reporters placed in the Pmp22 gene) viability, CellTiter-Glo, 24 h; note: potency is the fitted concentration of half-maximal effect; % is set by controls: 0 for no effect and ±100 for the full control effect; nearly all actives have a fitted effect of over 65% in size
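Rat S16 Schwann reporter line, 24 h treatment with library compounds delivered at 23 nL per well. Cell viability by CellTiter-Glo luminescence.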
p53null 32C tox = selectivity test: cytotoxicity in p53 null cells, permissive temperature; Potency, µM (doses to about 46.1 µM), inactives show at the top dose activity change, negative = cytotoxicity, most hits filed as cytotoxic; 55,000 tested, 0.62% active; AID 903; H1299-neo p53 null cells, ATP luminescence, 24 h, 32C;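 note: potency is the fitted concentration of half-maximal effect; 0% = DMSO only and -100% = full killing by 100 µM tamoxifen; nearly all actives have a fitted effect of over 55% in size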
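We seeded p53-null H1299-neo cells, incubated them overnight at 37C, and added compounds across a range up to 46 uM. After 24 hours at 32C, ATP reagent was applied for 20 min at room temperature and luminescence recorded.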
NLuc saturating = inhibits NanoLuc at saturating substrate, PMP22 counter-screen | Secreted NLuc enzyme (filtered S16 cell medium), Nano-Glo luminescence | AID 1508638 | shares compounds with PMP22 txn prim | Potency, µM (highest dose often 57.5 µM), without a hit: top-dose activity change, negative = inhibition, actives largely listed as inhibitors | 690 tested, 4% active; note: potency is the fitted concentration of half-maximal effect; % is set by controls: 0 for no effect and ±100 for the full control effect
NLuc Km counter = counter-screen for PMP22 expression modulators: NanoLuc inhibition at Km. 690 tested, 5% active. shares compounds with PMP22 txn prim. AID 1508639. secreted NLuc enzyme, coelenterazine luminescence, Km conditions. Potency, µM (series often up to 57.5 µM), without a hit: at the top dose activity change, negative = inhibition, actives largely listed as inhibitors; note: potency is the fitted concentration of half-maximal effect; % is set by controls: 0 for no effect and ±100 for the full control effect
FLuc ctr PMP22 = inhibits firefly luciferase, PMP22 counter-screen; shares compounds with PMP22 txn prim; purified P. pyralis FLuc, luminescence, 10 min; Potency, µM (top dose mostly 57.5 µM), without a hit: at the highest dose activity, negative = inhibition, most hits filed as inhibitors; 690 tested, under 10 active; AID 1508640; note: % of control where 0% means no effect
Target sequence (P08659 whole entry, looked up): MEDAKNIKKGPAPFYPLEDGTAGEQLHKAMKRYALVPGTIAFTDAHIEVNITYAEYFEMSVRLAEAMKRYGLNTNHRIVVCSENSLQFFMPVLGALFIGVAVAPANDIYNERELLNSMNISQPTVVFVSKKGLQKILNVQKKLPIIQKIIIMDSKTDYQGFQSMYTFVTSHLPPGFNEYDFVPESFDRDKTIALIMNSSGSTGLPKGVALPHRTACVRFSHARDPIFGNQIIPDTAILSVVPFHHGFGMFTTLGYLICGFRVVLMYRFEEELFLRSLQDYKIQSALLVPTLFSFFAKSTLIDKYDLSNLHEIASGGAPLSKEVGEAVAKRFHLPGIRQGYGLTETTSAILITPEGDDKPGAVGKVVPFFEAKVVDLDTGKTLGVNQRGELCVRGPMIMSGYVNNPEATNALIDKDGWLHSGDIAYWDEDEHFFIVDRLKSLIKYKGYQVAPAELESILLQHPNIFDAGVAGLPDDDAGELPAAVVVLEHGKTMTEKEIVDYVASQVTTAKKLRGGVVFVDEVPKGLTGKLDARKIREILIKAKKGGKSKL
S16 viab conf = S16 Schwann cell cytotoxicity, confirmatory | S16 Schwann cells viability, CellTiter-Glo ATP luminescence, 24 h | Potency, µM (highest dose often 57.5 µM), inactives show top-dose activity change, negative = viability loss, hits mostly cytotoxic | AID 1508641 | shares compounds with PMP22 txn prim | 690 tested, 7% active; note: potency is the fitted concentration of half-maximal effect; % is set by controls: 0 for no effect and ±100 for the full control effect
PMP22 txn conf = confirmation of modulators of PMP22 gene transcription in S16 cells. shares compounds with PMP22 txn prim. S16 Schwann cells Pmp22-F2sN, dual luciferase, 24 h. Potency, µM (titrated, usually from 57.5 µM), inactives show top-dose activity change, negative = inhibition, actives largely listed as inhibitors. 690 tested, 22% active. AID 1508646; active = clear falling dose curves in both reporters; inconclusive = both reporters move, but less clearly or upward; inactive = either reporter flat; the % is the FLuc reporter signal; note: potency is the fitted concentration of half-maximal effect
PMP22 prot conf = confirmation of modulators of rat PMP22 protein expression. shares compounds with PMP22 txn prim. S16 Schwann cells Pmp22-HiBiT, luminescence, 48 h. AID 1508647. Potency, µM (highest dose often 27.9 µM), for the others: at the highest dose activity change, negative = inhibition, most hits filed as inhibitors. 95 tested, under 10 active
Target sequence (P25094 whole entry, looked up): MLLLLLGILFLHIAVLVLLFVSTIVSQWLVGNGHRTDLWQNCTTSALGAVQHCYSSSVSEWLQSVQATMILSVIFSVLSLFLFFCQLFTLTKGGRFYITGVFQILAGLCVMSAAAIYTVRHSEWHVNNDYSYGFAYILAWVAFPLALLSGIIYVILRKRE
* hit, by the source's call. Sampled rows, rich in hits. Any-hit rate of the full collection: about 3.1%. Unless noted, calls come from the whole dose curve; as a rule, active = well fitted curve in the direction sought with a large enough effect; inconclusive = small, poorly fitted or top-dose-only effect, or another doubt; inactive = no such curve, though single readings can be large; an effect the other way counts as inactive or inconclusive.

How did COc1ccc(Nc2ncc(C(=O)N3CCN(c4ccc(OC)cc4)CC3)c3ccccc23)cc1 do in these assays?
pS6 MEF inh: -9%; p53null 39C kill: 5%; OvCa metastasis: inactive; PMP22 txn prim: inconclusive; S16 F2sN tox: -8%; p53null 32C tox: 11%

How did CC1=Nc2cc(C(=O)N3CCCCC3)ccc2Sc2ccc(C)cc21 do in these assays?
pS6 MEF inh: -4%; p53null 39C kill: -4%; OvCa metastasis: inactive; PMP22 txn prim: -26%; S16 F2sN tox: 13%; p53null 32C tox: 11%

Results for CCOC(=O)c1cc2c(=O)n3ccccc3nc2n(Cc2ccco2)c1=NC(=O)c1cc(C)cc(C)c1 ?
pS6 MEF inh: -3%; p53null 39C kill: inconclusive; OvCa metastasis: 3%; PMP22 txn prim: 5.6µM*; S16 F2sN tox: inconclusive; p53null 32C tox: inconclusive; NLuc saturating: inconclusive; NLuc Km counter: inconclusive; FLuc ctr PMP22: 2%; S16 viab conf: inconclusive; PMP22 txn conf: 4.6µM*; PMP22 prot conf: inconclusive

Results for CC=CC(=O)N(CC)c1ccccc1C ?
OvCa metastasis: 5%

How did O=C(O)c1cccc(-c2noc(-c3ccccc3F)n2)c1 do in these assays?
OvCa metastasis: 9%

What do the screens show for `COc1ccc(N2CCN(CCCNC(=O)c3ccc4nc(Cc5ccccc5)oc4c3)CC2)cc1`?
pS6 MEF inh: -4%; p53null 39C kill: -14%; OvCa metastasis: inconclusive; PMP22 txn prim: 19µM*; S16 F2sN tox: inconclusive; p53null 32C tox: 0%; NLuc saturating: inconclusive; NLuc Km counter: inconclusive; FLuc ctr PMP22: -2%; S16 viab conf: inconclusive; PMP22 txn conf: inconclusive

What do the screens show for `COc1ccc(N2CCN(c3c4c(nc5nncn35)CCC4)CC2)cc1`?
pS6 MEF inh: inconclusive; p53null 39C kill: -14%; OvCa metastasis: 2%; PMP22 txn prim: 13µM*; S16 F2sN tox: -26%; p53null 32C tox: -4%; NLuc saturating: inconclusive; NLuc Km counter: 0%; FLuc ctr PMP22: -8%; S16 viab conf: -8%; PMP22 txn conf: inconclusive

What do the screens show for `CC(=O)SC[C@@H](C)C(=O)N1CCC[C@H]1C(=O)N[C@@H](Cc1ccccc1)C(=O)O`?
OvCa metastasis: -4%

What do the screens show for `Cc1cc(CS(=O)(=O)c2ccccc2)cc(OCc2ccc(CN3CCC[C@H]3CO)cc2)c1`?
OvCa metastasis: 29%

Results for COc1ccc(-c2cn3cccnc3n2)cc1NC(=O)Nc1cc(C)ccc1C ?
pS6 MEF inh: -18%; p53null 39C kill: 16µM*; OvCa metastasis: inconclusive; PMP22 txn prim: inconclusive; S16 F2sN tox: inconclusive; p53null 32C tox: inconclusive

Results for CCOc1ccc(CN2C(=O)C(=O)c3cccc(C)c32)cc1OC ?
pS6 MEF inh: -22%; p53null 39C kill: 20µM*; OvCa metastasis: -5%; PMP22 txn prim: 11µM*; S16 F2sN tox: 14%; p53null 32C tox: -1%; NLuc saturating: inconclusive; NLuc Km counter: inconclusive; FLuc ctr PMP22: -13%; S16 viab conf: -11%; PMP22 txn conf: inconclusive

Results for Cc1cc2c(n1-c1ccc(C(=O)NCCc3ccc(Cl)cc3)cc1)CCCC2 ?
pS6 MEF inh: -25%; p53null 39C kill: -14%; OvCa metastasis: -2%; PMP22 txn prim: inconclusive; S16 F2sN tox: -2%; p53null 32C tox: -6%

Results for CC(C)c1ccc(NC(=O)N2CCN(c3ccc(Cl)c(Cl)c3)CC2)cc1 ?
pS6 MEF inh: -18%; p53null 39C kill: inconclusive; OvCa metastasis: -23%; PMP22 txn prim: 11µM*; S16 F2sN tox: -16%; p53null 32C tox: 42%; NLuc saturating: inconclusive; NLuc Km counter: inconclusive; FLuc ctr PMP22: -18%; S16 viab conf: -14%; PMP22 txn conf: inconclusive

Screens deposited in PubChem by National Center for Advancing Translational Sciences (NCATS).
